This passage reports growth results from PubChem BioAssay (NCI).

Holding throughout (test): NCI-60 one-dose screen, 48 h (100 = growth as untreated, 0 = no growth, -100 = all killed)
What all share (details): 10 µM

Test [1] concerns SK-MEL-2 melanoma.
Test [2] deals with EKVX NSCLC.
The subject of test [3] is UO-31 renal.
For test [4], the system named is TK-10 renal.
In test [5] the test system is ACHN renal.
Test [6] has as its system CAKI-1 renal.
For test [7], the system named is A498 renal.
The subject of test [8] is CCRF-CEM leukemia.
The subject of test [9] is MOLT-4 leukemia.
Test [10] has as its system SR leukemia.
Test [11] deals with RPMI-8226 leukemia.
Test [12] deals with OVCAR-8 ovarian.
Test [13] deals with OVCAR-5 ovarian.
Test [14] concerns OVCAR-4 ovarian.
In test [15] the test system is SK-OV-3 ovarian.
Test [16] deals with IGROV1 ovarian.
For test [17], the system named is OVCAR-3 ovarian.
For test [18], the system named is HS 578T breast.
Test [19] relates to NCI/ADR-RES ovarian.
The test system of test [20] is SN12C renal.

About 83,000 compounds went through this panel and 20% of them were active in at least one assay; those are over-represented in the sample as a whole.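 Results are percent growth after 48 hours of single-concentration exposure. 100 means growth as in untreated cells, lower positive values show inhibition; negative values down to -100 show cell death.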 Values without a mark were called inactive. Active and inactive are the calls of the source. How the source made its calls: active means growth percent below 10; inactive means the rest.

With `Cc1ccc(N=Nc2ccccc2)cc1`, the growth is 97.6% in test [1]; 94.8% in [2]; 94.8% in [3]; 95.1% in test [4]; 107% in test [5]; 96.4% in [6]. Moreover, the growth in test [7] is 104%; in [8], 99%; in test [9] it was 95.5%; in test [10] it was 90.3%; in test [11], 100%; in [12], 106%. Moreover, the growth in test [13] was 99.7%; in test [14], 108%; in test [15], 89.4%; in test [16], 102%; in test [17], 105%; in test [18], 103%. In addition, in test [19], the growth was 102%.

With `Cc1ccc(C(C)C)c(O)c1NC(=O)OC(C)C`, the growth in [1] is 96.6%; in test [2], 92.3%; in test [20], 91.9%; in [4] it was 116%; in test [6], 121%; in test [7] it was 91.5%. Also, the growth in [8] was 104%; in test [9], 122%; in test [10] it was 115%; in test [11], 102%; in test [12], 95.7%; in test [15], 106%. For the same compound, the growth in test [17] was 104%; in [18] it was 95.8%; in test [19], 98.3%.

`CCOC(=O)N/N=C/c1ccc(OC)c(OC)c1`: the growth in [1] was 115%; in [20] it was 99.2%; in test [3], 106%; in test [4] it was 123%; in [5], 106%; in test [6], 110%. The growth in test [7] was 107%; in test [8], 91.4%; in test [9], 107%; in test [10], 105%; in test [11], 102%; in [12], 102%. In addition, the growth is 112% in test [13]; 110% in test [14]; 114% in test [15]; 110% in test [16]; 128% in test [17]; 116% in test [19].

Turning to `C/C=C/CSC(C)(C)C(=O)NC`, the growth is 109% in [1]; 99.8% in test [2]; 106% in test [20]; 103% in [4]; 108% in test [5]; 103% in [7]. Further, the growth in test [8] was 98.5%; in [9], 102%; in test [10], 109%; in test [11] it was 99.8%; in test [12], 98.4%; in [13] it was 113%. In addition, the growth was 117% in test [14]; 95.6% in test [15]; 115% in test [16]; 108% in test [17]; 99.5% in test [18]; 108% in test [19].

For `O=C(CI)OCC(COC(=O)CI)OC(=O)CI`, the growth is 83.1% in [1]; 76.8% in test [20]; -89.8% (active) in test [3]; 78.9% in test [4]; 11.2% in [5]; -17.6% (active) in test [6]. Further, the growth was 108% in test [7]; 44.4% in [9]; -12.9% (active) in [10]; 50.9% in [11]; 97.9% in test [12]; 104% in test [13]. The growth in [14] was 64%; in test [15], 119%; in test [16], -57.1% (active); in [17] it was 72.2%; in [18], 97.4%; in test [19], 95.6%.

Take `COc1ccc(/C=C2\CCCC3=C2NC(N)=NC3c2ccc(OC)c(OC)c2)cc1OC` (stereo not given): the growth in test [1] is 56.8%; in test [2] it was 82.7%; in test [20] it was 57.4%; in test [5], 27.3%; in test [6], 55.9%; in [7], 91.3%. Besides, the growth in test [8] is 15.3%; in test [9] it was 53.1%; in test [10], 28.1%; in test [11], 15.2%; in test [12], 10.6%; in [13] it was 74.4%. Besides, the growth in test [14] was 53.4%; in [15], 44.1%; in [16], 57.1%; in test [17], 10.8%; in test [18], 87.9%; in test [19], 25.1%.

For the compound `CC1C(=NC(=O)c2cnccn2)C(C)C(c2ccc(Cl)cc2)NC1c1ccncc1` (stereo not given), the growth in test [1] is 104%; in [2], 88.6%; in test [20], 93.3%; in test [4], 130%; in test [5] it was 91.5%; in test [7] it was 115%. The growth in test [8] is 79.5%; in [9], 78.5%; in test [10], 126%; in test [11], 69.1%; in test [12], 88.3%; in [13], 103%. Moreover, the growth in test [14] was 122%; in test [15] it was 94.4%; in test [17] it was 113%; in test [18], 125%; in [19] it was 90.3%.

As for `Cc1nn(-c2ccccc2)c2nc(Cl)c(C=O)c(-c3ccccc3)c12`, the growth was 114% in [1]; 98.2% in test [20]; 48.1% in test [3]; 113% in test [4]; 114% in test [5]; 78.6% in [7]. Also, the growth in [8] was 36.3%; in test [12], 99.9%; in [13] it was 99.8%; in [14], 102%; in test [15] it was 116%; in test [17], 106%. Further, the growth was 112% in [18] and 82.8% in test [19].

As to `CC1CCCC(C(=O)O)C1C(=O)O` (stereo not given), the growth in test [1] is 93.4%; in test [2], 95.4%; in [3] it was 92.7%; in [4], 93.8%; in test [5], 105%; in test [6], 97.2%. Moreover, the growth in [7] was 95.8%; in test [8], 99.3%; in test [9] it was 77.6%; in test [10] it was 98.9%; in test [11] it was 94.1%; in test [12] it was 94.4%. Moreover, the growth was 99.8% in [13]; 103% in test [14]; 90.4% in test [15]; 106% in test [16]; 110% in [17]; 95.4% in test [18]. Besides, in [19], the growth is 102%.

With `COc1cccc2ccc(CC(O)(c3ccccc3)c3ccccc3)nc12`, the growth in test [1] was 85.1%; in test [20] it was 93.8%; in test [3] it was 59.8%; in test [4], 128%; in test [5], 84.3%; in [6] it was 87.2%. Further, the growth in [7] is 102%; in test [8], 95.7%; in test [9], 88.6%; in [10] it was 82.3%; in test [11], 90.7%; in test [12] it was 91.5%. The growth in [13] was 115%; in test [14], 51.2%; in test [15] it was 93.3%; in test [17] it was 80.3%; in test [18] it was 103%; in test [19], 94.4%.

Regarding `C#CC(C)(O)[C@@H]1C[C@H](CC(=O)O)C1(C)C` (stereo not given in full), the growth in test [1] is 108%; in test [20], 108%; in test [3] it was 87.1%; in test [4], 114%; in test [5], 110%; in test [6] it was 96%. Also, the growth in test [7] was 110%; in test [8], 137%; in [9] it was 114%; in test [10] it was 88.9%; in [11], 109%; in test [12], 112%. The growth in test [13] is 102%; in [14], 117%; in test [15] it was 116%; in test [17] it was 119%; in test [18], 105%; in test [19], 111%.

On to `Clc1ccc(Cc2ccncc2)cc1`, for which the growth in test [1] is 121%; in test [2], 101%; in test [20] it was 95.4%; in [4] it was 130%; in test [6], 130%; in test [7], 104%. In addition, the growth was 104% in [8]; 114% in [9]; 97.6% in test [10]; 109% in [11]; 99% in [12]; 113% in test [15]. The growth in test [17] is 110%; in test [18] it was 105%; in test [19] it was 108%.

For the compound `CCOc1ccccc1/C=N/N1CCCCCC1`, the growth in test [1] was 113%; in [2], 96.7%; in [4] it was 104%; in test [5], 104%; in test [6], 85.7%; in [8], 100%. The growth is 97.7% in test [9]; 89.3% in [10]; 110% in test [11]; 103% in [12]; 107% in [13]; 95.9% in test [15]. In addition, the growth in [17] is 97.1%; in [18], 96%; in [19], 100%.

On to `COc1cc(-c2nn(-c3ccc(NC(=O)NCCNS(=O)(=O)c4ccc(F)cc4)cc3)cc2-c2ccncc2)ccc1Cl`, for which the growth in [1] was 8.8% (active); in [2] it was 33%; in test [20] it was 39.9%; in test [4] it was 28.1%; in [5] it was 23.7%; in test [7], -19.1% (active). In addition, the growth was 9.28% (active) in test [8]; 11.6% in test [9]; 1.26% (active) in test [10]; -21.6% (active) in test [11]; 9.18% (active) in [12]; 27.1% in [13]. The growth in [14] was 41.8%; in [15], 18.1%; in test [16], 27.3%; in [17], 7.55% (active); in [18], 21.6%; in test [19], 79.2%.

For `Nc1ncnc2c1ncn2C1(CO)OCC(O)C(O)C1O` (stereo not given), the growth in [1] is 93.5%; in test [2], 100%; in test [20], 103%; in test [4], 87.3%; in test [5] it was 107%; in test [8], 101%. Besides, the growth was 105% in [9]; 109% in [10]; 104% in test [11]; 102% in [12]; 109% in test [13]; 111% in test [14]. The growth in test [15] is 98.2%; in test [16], 105%; in test [17], 103%; in test [18], 104%; in [19] it was 98.6%.

For `COc1ccc(N=Nc2cc(OC)c(OC)c(OC)c2)cc1`, the growth in test [1] is 74.1%; in test [2], 77.3%; in test [3] it was 58.6%; in [4] it was 84.7%; in [5], 80.2%; in test [6], 70.2%. The growth in test [7] is 73.5%; in test [8] it was 65.6%; in test [9], 78%; in test [10] it was 58.2%; in [11], 72.8%; in test [12], 87.2%. The growth in [13] is 77.8%; in [14] it was 100%; in test [15] it was 77.6%; in [16], 62.7%; in test [17], 87.7%; in test [18] it was 79.3%. Besides, the growth in test [19] was 91.2%.

Consider `COc1cccc(N=Nc2cccc(OC)c2)c1`, for which the growth in [1] was 94.4%; in test [2], 83.5%; in test [3] it was 88.2%; in test [4] it was 95.9%; in test [5] it was 93%; in [6], 94.2%. Further, the growth in test [7] was 86.4%; in test [8], 90.8%; in test [9] it was 79.5%; in test [10], 92.8%; in test [11], 87%; in [12], 96.2%. Moreover, the growth in [13] is 90.6%; in test [14], 104%; in test [15], 84.6%; in test [16], 89.6%; in test [17], 102%; in [18], 79.8%. Besides, the growth in [19] is 105%.
